Shown is part of a subset that was picked to be rich in hits.
ST2 IL33 inh: blocks human ST2 binding to IL-33; actives 2.3% (n = 78,000); AlphaLISA ST2-Fc/biotin-IL-33 interaction, 1 h; Q01638; AID 1259354; inhibition, % for hits at 17 µM; in the data active = inhibition above about 30%
Target sequence (Q01638 whole entry, looked up): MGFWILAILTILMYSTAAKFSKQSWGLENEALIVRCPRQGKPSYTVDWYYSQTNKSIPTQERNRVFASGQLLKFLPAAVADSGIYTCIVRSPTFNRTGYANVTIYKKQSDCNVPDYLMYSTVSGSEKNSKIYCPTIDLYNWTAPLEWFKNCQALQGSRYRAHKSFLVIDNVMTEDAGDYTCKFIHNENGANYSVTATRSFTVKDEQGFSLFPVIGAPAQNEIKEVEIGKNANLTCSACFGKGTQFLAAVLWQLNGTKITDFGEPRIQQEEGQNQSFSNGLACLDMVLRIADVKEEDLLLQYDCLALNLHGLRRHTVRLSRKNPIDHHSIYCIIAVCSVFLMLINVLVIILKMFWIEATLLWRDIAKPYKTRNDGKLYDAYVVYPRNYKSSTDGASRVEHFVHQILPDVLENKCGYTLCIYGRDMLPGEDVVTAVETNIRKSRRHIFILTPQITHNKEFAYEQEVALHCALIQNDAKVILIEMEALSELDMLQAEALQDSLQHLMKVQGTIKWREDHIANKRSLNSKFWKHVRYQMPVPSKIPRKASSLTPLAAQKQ
Of the large screens only hits and unclear results are named; the others gave an inactive call.

CC1CCc2cc(F)ccc2N1C(=O)c1ccc([N+](=O)[O-])cc1 (centres undefined)	none
COc1cccc(/C=C2/SC(N3CCCC3)=NC2=O)c1OC	none
COc1ccc(S(=O)(=O)N2C[C@@H]3C[C@H](C2)c2ccc(-c4ccc(OC(F)(F)F)cc4)c(=O)n2C3)cc1	none
CCc1c(-c2ccccc2)nc2ccccc2c1C(=O)NC(C)C	none
Cc1ccc(N2C(=O)C(N3C(=O)c4cccc([N+](=O)[O-])c4C3=O)C2c2cccs2)cc1Cl (centres undefined)	none
COc1cc(C2Oc3nc(SC)nnc3-c3ccccc3N2C(C)=O)cc(OC)c1OC (centres undefined)	none
C=CCSc1nnc2c(n1)OC(c1ccccn1)N(C(C)=O)c1ccccc1-2 (centres undefined)	none
CCOC(=O)C1=C(N)OC2=C(C(=O)CC(c3ccccc3)C2)C1c1ccc(Br)cc1 (centres undefined)	none
COc1ccc(NC(=O)c2ccc(SC)cc2OC)cc1OC	none
CSc1nnc2c(n1)OC(c1ccncc1)Nc1ccc(Br)cc1-2 (centres undefined)	none
Cc1cccc(NC(=O)CSCc2ccc(Cl)cc2)c1C	none
COC(=O)c1ccc(Cl)cc1NC(=O)N1CCN(Cc2nc3cccnc3n2-c2ccccc2)CC1	none
O=C(Cc1ccccc1)N(c1ccccc1)c1ccccc1	none
CN1CCN(c2nc3c(c(=O)n(C)c(=O)n3C)n2CCSc2nc3ccccc3o2)CC1	none
O=C1CCCC2=C1C(c1ccncc1)c1c(nc(SCc3ccccc3F)[nH]c1=O)N2 (centres undefined)	none
CCOc1ccccc1N1CCN(C2CC(=O)N(c3ccccc3)C2=O)CC1 (centres undefined)	none
COc1cc(OC)c(NC(=O)Cc2ccccc2OC)cc1Cl	none
CCS(=O)(=O)c1ccc2oc(=O)c(C=C(O)c3cccc([N+](=O)[O-])c3)nc2c1	none
O=C(c1cnc(CN2CCCC2)s1)N1C[C@@H]2CNC[C@]2(C(=O)O)C1	none
CN(Cc1ccccc1)C(=O)CCC1CCN(S(=O)(=O)c2ccccc2Cl)CC1	none
COc1ccccc1NC(=O)C1=C(C)Nc2nnnn2C1c1ccc([N+](=O)[O-])cc1 (centres undefined)	none
CCCC(=O)N(c1ccc(C(C)C)cc1)C1C=CS(=O)(=O)C1 (centres undefined)	none
COc1cc(CN2CCN(Cc3ccccc3)CC2)c([N+](=O)[O-])cc1OC	none
CN(c1ccccc1)c1ccc(/C=C/[N+](=O)[O-])cc1	ST2 IL33 inh 50%
COc1cc2c(cc1OC)C(c1ccc(Cl)cc1)OC1=C2C(=O)c2ccccc21 (centres undefined)	ST2 IL33 inh 47.0%
COc1cc(C=Nc2ccc(Nc3ccccc3)cc2)c([N+](=O)[O-])cc1OC	ST2 IL33 inh 57.0%
CC1=C(C#N)C(=O)NC(=O)/C1=C\c1ccc(-c2cc(C)c(C)cc2[N+](=O)[O-])o1	ST2 IL33 inh 34%
CCOC(=O)c1[nH]c2ccccc2c1NC(=O)C1CC1	none
Cc1cccc(CN(C)[C@@H]2c3ccccc3C3(CCNCC3)[C@H]2O)n1	none
O=C1C[C@H]2CC[C@@H](CN1)N2C(=O)Cc1ccc(NC(=O)C2CC2)cc1	ST2 IL33 inh 43.0%
COCCC(=O)NC1CCCN(CCc2ccccc2)C1 (centres undefined)	none
O=C(CN1C(=O)/C(=C\c2cccc(Cl)c2)Sc2ccccc21)NCCCN1CCOCC1	ST2 IL33 inh 32%
CCOc1ccc(N2CC(NC(=O)Cc3cccs3)CC2=O)cc1 (centres undefined)	none
COc1ccc(C(=O)N2CCCC2)c(OC2CCN(C(=O)CSC)CC2)c1	none
CC(C)CCNC(=O)CCS(=O)(=O)c1cccc2nonc12	ST2 IL33 inh 60%
COc1cc(/C=C2/NC(=O)NC2=O)cc(OC)c1O	none
Cc1ccc(/C=C2/SC(=Nc3ccccc3)NC2=O)c(C)c1	ST2 IL33 inh 35%
O=[N+]([O-])c1cc2c(cc1CN1CCN(c3cccc(Cl)c3)CC1)OCO2	ST2 IL33 inh 36.0%
O=C(O)c1cccc(S(=O)(=O)N2CCN(C(=O)c3ccccc3)CC2)c1	none
COc1ccccc1NC(=O)N1C[C@@H]2C[C@H](C1)c1ccc(-c3ccc(NC(C)=O)cc3)c(=O)n1C2	none
COc1cc(C2C(C#N)=C(N)OC3=C2C(=O)CC(c2ccccc2)C3)cc(OC)c1OC (centres undefined)	none
C=CCN1C(=O)c2ccccc2Sc2ccc(C(=O)NCc3ccccc3)cc21	none
CCc1nc(C)c(C(=O)NCc2cc3cc(OC)ccc3[nH]2)o1	none
Cc1cc2c(cc1O)NC(=O)CC2c1cc(=O)n2c3c(cccc13)CCC2 (centres undefined)	none
CCOCCCNC(=O)c1c[nH]c2ccc(S(=O)(=O)Nc3ccccc3F)cc2c1=O	none
Cc1cccc(C(=O)Nc2cccc([N+](=O)[O-])c2C)c1	none
O[C@@H]1CN(Cc2cccn2-c2ccccn2)CC[C@H]1c1ccc2c(c1)OCO2	none
O=C(Nc1cccc2c1CCCC2)C1CCN(S(=O)(=O)c2cccs2)CC1	none
CC(C)NC(=O)N1Cc2[nH]cnc2C[C@H]1c1nc(-c2ccc(F)c(Cl)c2)no1	none
O[C@@H]1C[C@@H](c2nc(-c3ccncc3)no2)N(Cc2ccc(-c3ccccn3)cc2)C1	ST2 IL33 inh 33%
CN1C[C@@H](NC(=O)c2ccccn2)C[C@H]1c1nc(-c2ccncc2)no1	none
O=S1(=O)N=C(c2ccc(Br)cc2)Nc2ccccc21	none
COc1ccc(CNC(=O)C[C@@H]2CCNC[C@@H]2Cc2cc(-c3ccc(C(C)(C)C)cc3)on2)cc1	ST2 IL33 inh 47%
